Results taken from PubChem BioAssay (NCI).
About 83,000 compounds went through this panel and 20% of them were active in at least one assay; those are over-represented in the sample as a whole.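 Interpretation: 100, growth as untreated; towards 0, rising growth inhibition; 0, no net growth; 0 to -100, cell death. Compounds scoring below 10 were considered active.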

What was measured:
Experiment in all cases: NCI-60 one-dose screen, 48 h (100 = growth as untreated, 0 = no growth, -100 = all killed)
Conditions in all cases: 10 µM
[1] = test system: NCI-H23 lung
[2] = test system: NCI-H226 lung
[3] = test system: NCI-H322M lung
[4] = test system: HOP-62 NSCLC
[5] = test system: NCI-H460 lung
[6] = test system: A549/ATCC NSCLC
[7] = test system: 786-0 renal
[8] = test system: COLO 205 colon
[9] = test system: DU-145 prostate
[10] = test system: K-562 leukemia
[11] = test system: MALME-3M melanoma
[12] = test system: MDA-MB-231 breast
[13] = test system: RXF 393 renal
[14] = test system: SF-268 CNS
[15] = test system: SF-295 CNS
[16] = test system: SF-539 CNS
[17] = test system: M14 melanoma
[18] = test system: HOP-92 NSCLC
[19] = test system: NCI-H522 lung
[20] = test system: UACC-257 melanoma

Measured: growth

O=C(Nc1ccccc1C(=O)NCC1CC1)c1cccs1
inactive: [1] 109% | [2] 88.1% | [3] 126% | [4] 103% | [5] 105% | [6] 102% | [7] 101% | [8] 116% | [9] 118% | [10] 103% | [11] 131% | [12] 97.1% | [13] 98.9% | [14] 113% | [15] 86.5% | [16] 101% | [17] 103%

COc1ccc(C(=O)C(Br)C(Br)C(=O)O)cc1 (configuration not stated)
inactive: [1] 99.1% | [2] 102% | [3] 94.1% | [4] 108% | [5] 104% | [7] 100% | [8] 110% | [9] 111% | [10] 109% | [11] 109% | [12] 111% | [13] 106% | [14] 108% | [15] 108% | [16] 99.5% | [17] 89.2%

O=C(O)c1cccc([N+](=O)[O-])c1
inactive: [1] 95% | [2] 107% | [3] 97.4% | [5] 106% | [18] 96% | [19] 112% | [6] 105% | [7] 104% | [8] 113% | [9] 104% | [10] 96% | [11] 105% | [12] 102% | [13] 117% | [14] 100% | [15] 94.9% | [16] 103% | [20] 107% | [17] 104%

CC(=O)N(C)c1ccc([N+](=O)[O-])cc1
inactive: [1] 101% | [2] 105% | [3] 114% | [5] 117% | [18] 94.5% | [19] 106% | [6] 106% | [7] 105% | [8] 114% | [9] 122% | [10] 111% | [11] 144% | [12] 102% | [13] 102% | [14] 116% | [15] 107% | [16] 106% | [20] 110% | [17] 108%

CC(C)=NNC(N)=S
inactive: [1] 77.7% | [2] 83.7% | [3] 104% | [5] 83.4% | [18] 85.8% | [19] 88% | [6] 92.6% | [7] 104% | [8] 83.5% | [9] 88.3% | [10] 48.2% | [11] 78.4% | [12] 83.8% | [13] 93.1% | [14] 90.7% | [15] 85.4% | [16] 108% | [20] 77.9% | [17] 65.2%

CCC(O)CC(CC)CO (configuration not stated)
inactive: [1] 101% | [2] 102% | [3] 110% | [5] 94.3% | [18] 98.8% | [19] 117% | [6] 105% | [7] 106% | [8] 117% | [9] 121% | [10] 105% | [11] 128% | [12] 108% | [13] 119% | [14] 113% | [15] 109% | [16] 99.4% | [20] 110% | [17] 102%

Cc1ccc(C)n1-c1ccsc1C(=O)NNC(=O)CCl
inactive: [1] 85.1% | [2] 80.1% | [3] 99.7% | [5] 101% | [18] 97.4% | [19] 79.5% | [6] 96.6% | [7] 80.4% | [8] 122% | [9] 105% | [10] 96.3% | [11] 86.7% | [13] 101% | [15] 103% | [16] 101% | [20] 91.3% | [17] 77.8%

COCCOCCCl
inactive: [1] 102% | [2] 101% | [3] 112% | [5] 104% | [18] 95% | [19] 101% | [6] 106% | [7] 105% | [8] 107% | [9] 110% | [10] 97.5% | [11] 112% | [12] 118% | [13] 119% | [14] 101% | [15] 102% | [16] 106% | [20] 104% | [17] 101%

Nc1ccc(N=Nc2ccc(S(=O)(=O)O)cc2)c2ccccc12
inactive: [1] 86.2% | [2] 87% | [3] 91.8% | [5] 94.8% | [18] 76.9% | [19] 95.7% | [7] 106% | [8] 90.7% | [9] 106% | [10] 94.6% | [11] 83.4% | [12] 87.8% | [13] 101% | [14] 106% | [15] 99.5% | [16] 103% | [17] 99.1%
